An excerpt weighted towards active compounds, which were near 2.6% of everything screened.
p53 PUMA act: mutant p53 pathway re-activators, primary screen, cell-based, SW480, luciferase, single point, HTS; SW480 PUMA-promoter luciferase, p53 mutant reactivation; 1.5% of 28,000 active; activation, % at 9.98 µM; AID 624151, 2012; in the data active means activation above about 52%
Myc binder: binders of human c-Myc, primary screen, biochemical, small molecule microarray, anti-His fluorescence; Myc proto-oncogene protein (Homo sapiens), P01106; His-c-Myc binding; AID 624141, 2012; calls only; 1.5% of 17,000 active;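 active means spot fluorescence over background with P-value below 7% in all four replicate spots, showing protein binding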
NFkB binder: binders of NF-kB p50 subunit, primary screen, biochemical, small molecule microarray, anti-His fluorescence; Nuclear factor NF-kappa-B p105 subunit (Homo sapiens), P19838; anti-His fluorescence binding; calls only; 1.3% of 17,000 active; AID 624139, 2012;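 active means spot fluorescence over background significantly raised, with a chance value under 7% in all four replicate spots of the compound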;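 further: probe protein is his-tagged human p50 processed subunit at 1 µg/ml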
STAT3 binder: STAT3 binders, primary screen, biochemical, small molecule microarray, single point, set 2; Signal transducer and activator of transcription 3 (Homo sapiens), P40763; His-STAT3 binding, anti-His fluorescence; calls only; 0.2% of 17,000 active; AID 624138, 2012;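 active means compounds whose four printed spots each show fluorescence over background unusually high for their array block, chance value under 7%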
p53 mut binder: binders of human mutant p53, primary screen, biochemical, small molecule microarray, anti-GST fluorescence; small molecule microarray binding; mutant tumor protein p53 (GST-tagged), Homo sapiens; calls only; 0.4% of 17,000 active;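 active means compounds whose four printed spots each glow above background more than chance allows, each with a p-value under 7%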
Numbers stand for hits; – = inactive; · = not tested or not shown; + = active, no number.

SMILES	p53 PUMA act	Myc binder	NFkB binder	STAT3 binder	p53 mut binder
CCC(C)[C@H]1C(=O)O[C@H](C(C)C)C(=O)N(C)[C@@H](C(C)C)C(=O)O[C@H](C(C)C)C(=O)N(C)[C@@H](C(C)C)C(=O)O[C@H](C(C)C)C(=O)N1C (some centres not stated)	–	–	+	–	–
O=C(CCl)c1cc(Br)c(Br)s1	–	–	–	–	–
CC[C@@H](CO)NC(=O)[C@@H]1C=C2c3cccc4c3c(cn4C)C[C@H]2N(C)C1	–	+	–	–	–
COC1CC(OC2CCC3(C)C(CCC4(O)C3CC(OC(=O)c3ccccc3)C3(C)C(O)(C(C)=O)CCC43O)C2)OC(C)C1OC1CC(OC)C(OC2OC(C)C(O)C(OC)C2O)C(C)O1 (configuration not stated)	–	+	+	–	–
O=C(O)C1C2CCC(O2)C1C(=O)NCCc1ccccc1 (configuration not stated)	–	+	–	–	–
COC1=CC(=O)O[C@@H](/C=C/c2ccccc2)C1	78	–	–	–	–
CCC(CO)NC(=O)C1C=C2c3cccc4[nH]cc(c34)CC2N(C)C1 (configuration not stated)	–	+	+	–	–
COC(=O)c1cc2c(cn1)[nH]c1ccccc12	–	–	–	–	–
COc1cc2c(cc1OC)-c1c(OC)c(OC)c(N)c3c1[C@H](C2)N(C)CC3	–	·	·	·	·
Cc1ccc2c(c1)Cc1c(C(=O)NC3CCCCC3)nn(-c3ccc(Cl)cc3Cl)c1-2	–	–	+	–	–
CCCC(C)n1[nH]c(=O)c2c1NC(=O)CSC2c1cccc([N+](=O)[O-])c1 (configuration not stated)	–	–	–	–	–
CO/C1=C/C(C)=C/[C@@H](C)[C@@H](O)[C@@H](C)C/C(C)=C/C=C\[C@H](OC)[C@@H]([C@@H](C)[C@@H](O)[C@H](C)[C@@]2(O)C[C@@H](O)[C@H](C)[C@@H](C(C)C)O2)OC1=O	–	–	–	–	–
CC1C/C=C/C2C3OC3(C)C(C)C3C(Cc4ccccc4)NC(=O)C23OC(=O)O/C=C/C(C)(O)C1=O (configuration not stated)	–	–	–	–	–
CC(C)C[C@H]1C(=O)N2CCC[C@H]2[C@]2(O)O[C@](NC(=O)[C@@H]3C=C4c5cccc6[nH]cc(c56)C[C@H]4N(C)C3)(C(C)C)C(=O)N12	–	·	·	·	·
CCOC(=O)c1cc2c(cn1)[nH]c1ccccc12	65	–	–	–	–
CO[C@H]1[C@@H](O)[C@@H](C)O[C@@H](OC2CCC3(C)C(CC[C@@H]4[C@@H]3CCC3(C)C(C5=CC(=O)OC5)C(O)CC43O)C2)[C@@H]1O (some centres not stated)	–	–	–	–	–
